The source of these data is PubChem BioAssay AID2796 (The Scripps Research Institute Molecular Screening Center, 2010).

The whole screen tested about 320,000 compounds, of which about 8,000 (2.5%) were called active. This excerpt belongs to a sample that is enriched for actives. Values without a mark were called inactive. Rule as the data show it: active = activation above about 47%; inactive = the rest.

For this experiment, the target named is Aryl hydrocarbon receptor (Homo sapiens) (UniProt P35869). Briefly: AHR activators, primary screen, cell-based, luminescence, luciferase reporter, human (AID 2796).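 Also: 0% = vehicle wells and 100% = reference agonist.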 The settings on record: AHR-responsive luciferase reporter cells, at 5 µM, active compounds read high.
Chain of Aryl hydrocarbon receptor (Homo sapiens) (P35869 whole entry, looked up): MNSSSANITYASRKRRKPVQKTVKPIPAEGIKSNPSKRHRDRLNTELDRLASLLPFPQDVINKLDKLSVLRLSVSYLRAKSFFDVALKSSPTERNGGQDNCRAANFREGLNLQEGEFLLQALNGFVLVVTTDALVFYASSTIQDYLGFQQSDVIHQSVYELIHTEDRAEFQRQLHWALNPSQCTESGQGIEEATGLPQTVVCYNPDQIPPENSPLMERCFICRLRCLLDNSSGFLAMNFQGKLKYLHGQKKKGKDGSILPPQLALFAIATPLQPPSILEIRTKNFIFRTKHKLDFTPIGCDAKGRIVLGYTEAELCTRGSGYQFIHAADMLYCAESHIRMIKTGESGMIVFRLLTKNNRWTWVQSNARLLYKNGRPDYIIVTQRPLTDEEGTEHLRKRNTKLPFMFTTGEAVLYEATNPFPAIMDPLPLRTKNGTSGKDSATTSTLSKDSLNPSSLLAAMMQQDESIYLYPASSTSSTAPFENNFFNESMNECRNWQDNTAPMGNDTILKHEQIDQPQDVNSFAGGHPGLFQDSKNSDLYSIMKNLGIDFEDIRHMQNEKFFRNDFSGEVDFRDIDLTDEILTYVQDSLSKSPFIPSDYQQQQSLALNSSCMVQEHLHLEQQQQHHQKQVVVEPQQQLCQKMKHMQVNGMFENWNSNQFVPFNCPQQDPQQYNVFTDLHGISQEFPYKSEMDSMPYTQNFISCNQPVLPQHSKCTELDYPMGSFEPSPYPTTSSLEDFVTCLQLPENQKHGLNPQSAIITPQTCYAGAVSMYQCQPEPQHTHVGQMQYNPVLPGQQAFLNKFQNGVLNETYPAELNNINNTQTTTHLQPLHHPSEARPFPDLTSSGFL
With `CCOC(=O)C1CCN(Cc2nnc(-c3cccc(Br)c3)o2)CC1`, the activation was 1.14%.
The value for `Cc1cccc(NC(=S)NCc2ccc3[nH]c4c(c3c2)CCCC4)c1` was 68% (active); that for `CC(=O)c1ccccc1OCc1ccc(C(=O)c2ccccc2)cc1` was 0.89%; that for `COc1cc2ccccc2cc1C(=O)Nc1nc(C)c(C(C)=O)s1` was 6.6%.
The value for `N#Cc1ccc(C2N=C(c3ccccc3)NO2)cc1` (stereo not drawn) was 0.8%; that for `CC[C@@]1(C(=O)OC)N[C@H](CN(C)C(C)=O)[C@@H]2C(=O)N(C)C(=O)[C@@H]21` was -0.36%; that for `COc1cccc(N(Cc2nnc3n2CCCCC3)C(=O)Nc2ccccc2F)c1` was 8.31%.
With `COc1cccc(-c2nc3cc(C)ccc3o2)c1` the figure was 83.1% (active); with `S=c1[nH]nc(-c2cc(-c3ccccc3)n[nH]2)n1/N=C/c1c2ccccc2cc2ccccc12`, 63.2% (active); with `O=C1c2cccc3cccc(c23)C(=O)N1c1cccc(O)c1`, -1.76%.
On to `COc1ccc(-c2nn(-c3ccccc3)cc2/C=N/Nc2ccccn2)cc1OC`, for which the activation is 30.3%.
With `CCOC(=O)c1c(S(=O)(=O)Nc2cccc(Cl)c2)c(C)n(C)c1C` the figure was 21.5%; with `CC1Cc2ccccc2N1CC(=O)Nc1ccc(S(N)(=O)=O)cc1` (stereo not drawn), 3.1%; with `Cc1ccc(C(=O)N/C(=C\c2cn(S(=O)(=O)N(C)C)c3ccccc23)C(=O)N2CCCC2)cc1`, 0.25%.
Turning to `CC(Sc1nc(-c2ccccc2)cc(C(F)(F)F)n1)C(=O)Nc1ccc2c(c1)OCO2` (stereo not drawn), the activation was 5.04%.
The value for `COCc1cc(C)nc(SCC(=O)Nc2cccc(C)c2)c1C#N` was 2.83%.
With `NS(=O)(=O)c1ccc(N=Cc2ccc(Br)s2)cc1` the figure was 3.54%.
The value for `COc1ccccc1CCNC(=O)CSc1nnc2ccc(-c3cccnc3)nn12` was 16.4%; that for `COc1ccccc1NC(=O)CSc1nnc(Cn2nnc(-c3ccccc3)n2)n1-c1ccccc1` was -0.61%.
As for `Cc1ccc(F)cc1NC(=O)N1CCCN(c2ccc(C(F)(F)F)cn2)CC1`, the activation was -3.14%.
With `CCSc1nnc(-c2cc3c(s2)-c2ccccc2CC3)o1` the figure was 62.1% (active); with `N#Cc1nc(-c2cccc3ccccc23)oc1N`, -2.82%.
With `Cc1nnc(C)c2c(C)n(N)c(C)c12` the figure was -0.81%; with `Cn1cc(Cl)c(C(=O)NNC(=S)Nc2cccc(Cl)c2)n1`, 125% (active); with `Cc1[nH]c2ccccc2c1/C=N/NC(=O)CNC(=O)c1ccc2c(c1)OCO2`, 18.3%.
With `COCCN(CCOC)S(=O)(=O)c1ccc(/C(O)=C(\C#N)c2nc3ccccc3[nH]2)cc1`, the activation was 6.43%.
For the molecule `Cc1cc(C)nc(Nc2n[nH]c(-c3ccccc3N)n2)n1`, the activation is 67% (active).
The value for `COc1ccc(Nc2nc(-c3cccnc3)nc3ccccc23)cn1` was -0.65%; that for `Cc1cccc(C)c1NC(=O)CNC(=O)Cc1ccc(Br)cc1` was 5.24%.
With `CCC(=O)Nc1ccc2nn(-c3ccc(F)cc3)nc2c1` the figure was 31.9%; with `C=CCNC(=O)CSc1nc2sc(C)c(C)c2c(=O)[nH]1`, 107% (active).
As to `Cc1cc(=O)oc2cc(OCC(=O)N3CCN(c4ccc(F)cc4)CC3)c(Cl)cc12`, the activation was -0.42%.
`CC(C)NC(=O)CSc1ccccc1C(=O)NCc1ccc2c(c1)OCO2`: the activation was 1.44%.
`COc1c(Cl)cc(C(=O)Nc2ccc(Cl)cn2)cc1Cl`: the activation was 67.2% (active).
The value for `Cc1cc(C)nc(NC(=O)c2cccc([N+](=O)[O-])c2)c1` was 40.8%.
For the molecule `Cc1cc(NC(=O)CSc2nnc(-c3ccco3)n2N)no1`, the activation is 1.53%.
The value for `C=CCn1cc(Cl)cc(C(=O)Nc2ccccc2)c1=O` was 50.9% (active); that for `c1c2c(cc3sc(N4CCCCC4)nc13)OCCO2` was -13.2%; that for `O=C(Cc1ccc([N+](=O)[O-])cc1)N/N=C/c1ccco1` was 1.25%.
For the molecule `CC(=O)Nc1ccc(-c2nc3ccccc3o2)cc1`, the activation was 80.5% (active).
The value for `COc1ccccc1Cn1c(C)nnc1-c1cnn(C)c1N` was 4.53%; that for `C/C(=N\NC(=O)CNc1cccc2ccccc12)c1ccc(Br)s1` was 91.4% (active).
Regarding `COC(=O)c1ccc(C(=O)NC2CC(C)(C)Cc3c2cnn3-c2ccc(F)cc2)nc1` (stereo not drawn), the activation was -1.69%.
With `COc1cc2[nH]c(=S)n(Cc3ccc(F)cc3)c(=O)c2cc1OC` the figure was 0.4%; with `COc1cccc(CN(C)CC2CCCN(CCc3ccc(Cl)cc3)C2)c1OC` (stereo not drawn), -2.92%; with `COCCN(C(=O)c1ccccc1F)c1c(N)n(Cc2ccccc2)c(=O)[nH]c1=O`, 0.27%.
With `COC(=O)c1c(-c2cccs2)csc1NC(=O)CSc1ncnc2sc(C)c(C)c12` the figure was 6.7%; with `COCc1cc(C)nc(Nc2cc(C)ccc2C)c1C#N`, 52.2% (active).
With `CCN1/C(=C/C(=S)Nc2ccccc2)Sc2ccccc21` the figure was 60.2% (active).
In the case of `O=C(CSc1nc2ccccc2[nH]1)N/N=C/C=C\c1ccccc1[N+](=O)[O-]`, the activation is 26.7%.
Take `C=CCC1(C(=O)N(C)Cc2ccccc2)CCN(C(=O)OC(C)(C)C)CC1`: the activation was 5%.
With `CCCCC(CC)CNCc1cccn1CCN1CCOCC1` (stereo not drawn), the activation is 1.27%.
Regarding `O=C(Nc1ccc2sc3ccccc3c(=O)c2c1)c1ccccc1Cl`, the activation was 49.1% (active).
With `O=C(Nc1cccc(F)c1)c1cc(-c2ccco2)nc2ccccc12` the figure was 33.2%; with `CN(C)NC(=O)c1csnc1-c1c(Cl)cccc1Cl`, 1.27%.
For `Cn1nc(-c2ccc(Cl)cc2)c2cc(C(=O)NCc3ccco3)sc21`, the activation was 79.7% (active).
With `COc1cc(OC)c(C(=O)Nc2ccc(N(C)C)cc2)cc1OC` the figure was -7.49%.
The value for `CCN(CC)S(=O)(=O)c1ccc(Cl)c(C(=O)NC(C)C(c2cccs2)N2CCCC2)c1` (stereo not drawn) was 1.85%; that for `COc1ccc(-c2csc(NC(=O)COC(=O)Cc3ccc(Cl)cc3Cl)n2)cc1` was 34.2%.
Take `O=C(Nc1ncc([N+](=O)[O-])s1)C1COc2ccccc2O1` (stereo not drawn): the activation was 6.36%.
The value for `Cn1c(S(=O)(=O)O)nc2ccccc21` was 3.28%.
With `CCC(C)NC(=O)C1CCC(=O)N1Cc1ccc(C)cc1` (stereo not drawn) the figure was 4.04%.
Consider `CC1CCCN(S(=O)(=O)c2ccc(N(C(=O)c3cnccn3)C(C(=O)NC3CCCCC3)c3cccs3)cc2)C1` (stereo not drawn), for which the activation is 2.59%.
With `COc1cccc(OC)c1C(=O)Nc1ccc(Cc2ccncc2)cc1` the figure was 15.6%; with `Cc1cc(SCC(=O)NCCN2C(=O)CSC2=O)nc2ccccc12`, 55.3% (active).
With `Nc1c(N(CCO)C(=O)C2CCCCC2)c(=O)[nH]c(=O)n1Cc1ccccc1` the figure was 0.25%.
Turning to `O=C(c1ccc(F)cc1)C1CCN(Cc2cn[nH]c2-c2ccccc2)CC1`, the activation is 3.88%.
With `COc1ccc2oc(C(=O)OCC(=O)N(CC(C)C)c3c(N)n(Cc4ccccc4)c(=O)[nH]c3=O)c(C)c2c1` the figure was -3.35%.
On to `CCOC(=O)CN1C(=O)C(=O)c2cc(C)ccc21`, for which the activation was -0.46%.
`CCCN(CCc1ccccc1)C1CCc2c(O)cccc2C1` (stereo not drawn): the activation is 3.78%.
The value for `O=C(NC(=S)N1CCc2ccccc21)c1ccco1` was 8.66%; that for `C/C(=N\NC(=O)c1cccc([N+](=O)[O-])c1)c1cccnc1` was 43%; that for `N#CC(=C1CCCC1)c1nc(-c2ccc(Cl)cc2)cs1` was 4.95%.
With `COC(=O)c1sccc1NC(=S)Nc1ccc(C)cc1` the figure was 1.83%; with `O=C(CSC1=NCCS1)Nc1nc(-c2ccccc2)cs1`, 18.4%; with `COc1ccc(NC(=O)c2oc3ccc(S(=O)(=O)N4CCOCC4)cc3c2C)cc1`, 10.4%.
The value for `O=C(NCC#CCSc1nnc(-c2cccc3ccccc23)o1)c1cccs1` was -2.43%; that for `COc1ccc2oc(N)c(C=O)c(=O)c2c1` was -1.38%; that for `CCSc1nsc(NC(=O)Nc2cccc(C(C)=O)c2)n1` was 76.5% (active).
Consider `CC(C)C(=O)Nc1c(O)c2ccccc2[nH]c1=O`, for which the activation is -0.12%.
The value for `CC(=O)Nc1nc2ccccc2n1Cc1ccc(C)cc1` was 1.47%; that for `O=C(Nc1cc(S(=O)(=O)Nc2ccc(Cl)cc2)ccc1O)c1ccc(F)cc1F` was 111% (active).
With `COC(=O)c1ccc(/C=C/c2c(-c3ccc(OC)cc3)sc3ccccc23)cc1`, the activation was 51.7% (active).
With `COCCNC(=S)N(CCc1c(C)[nH]c2ccc(C)cc12)Cc1cccnc1` the figure was 20.1%; with `CCSc1ccccc1C(=O)NCc1ccc(OC)cc1`, -0.68%; with `O=C(CCc1ccc(S(=O)(=O)N2CCOCC2)cc1)OCC(=O)c1ccc(Br)cc1`, 2.27%.
With `CCN(CC)C(=O)COc1coc(CN2CCN(Cc3ccccc3)CC2)cc1=O` the figure was -1.36%; with `CC1CC(C)CN(C(=O)C2CC(=O)N(c3ccc(F)cc3)C2)C1` (stereo not drawn), -4.43%.
With `N/C(=N\OS(=O)(=O)c1cccc([N+](=O)[O-])c1)c1ccncc1` the figure was 0.65%; with `O=C(N/N=C/c1c[nH]c2ccccc12)c1ccccc1O`, 19%; with `COc1cccc(NC(=O)CSc2nnc(-c3cccnc3)o2)c1`, 29.8%.
For `CC(C)CCNC(=O)C1CCC(CNc2c(N3CCC(C)CC3)c(=O)c2=O)CC1` (stereo not drawn), the activation was 7.38%.
With `CN(C)CCCNC(=S)N1CCC(c2nc3ccccc3[nH]2)CC1` the figure was -0.37%.
